Reference: the supplement of paper PMC6279402
Structures can show the parent of a compound that is named as a salt. ± gives the standard deviation of the averaged measurements.

System: A549
Assay: relative viability (normalised to negative control = 1, bortezomib = 0) (fraction); higher = less cytotoxic
Details: inflammatory serum-free RHB-A with cytokines + LPS, 5 d + 24 h CellTiter-Blue
Protocol: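 A549 KRAS-mutant NSCLC cells, pre-treated 5 µM GSK126 or vehicle (DMSO), were seeded at 250 cells/well in 384-well plates in serum-free RHB-A medium with inflammatory cytokines/LPS and treated with Selleck kinase inhibitor and NCI oncology compounds at 30 or 300 nM in triplicate, refreshed at 48 h. Viability was read by CellTiter-Blue after 5 d plus 24 h and normalised per plate with cellHTS2 (mean of bortezomib positive control = 0, mean of negative control = 1).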

[1] = compound 30 nM, GSK126 pretreatment: 5 uM GSK126
[2] = compound 30 nM, GSK126 pretreatment: none (vehicle)
[3] = compound 300 nM, GSK126 pretreatment: 5 uM GSK126
[4] = compound 300 nM, GSK126 pretreatment: none (vehicle)

Compound	relative viability [1]	relative viability [2]	relative viability [3]	relative viability [4]
COc1nc(N)nc2c1ncn2[C@@H]1O[C@H](CO)[C@@H](O)[C@@H]1O [Nelarabine]	0.838 ± 0.12	0.875 ± 0.13	0.96 ± 0.16	0.956 ± 0.14
C=CC(=O)Nc1cccc(Sc2nc(Nc3ccc(N4CCN(C)CC4)cc3)ncc2Cl)c1	0.859 ± 0.1	0.815 ± 0.085	0.475 ± 0.1	0.477 ± 0.083
O=C(O)C1(C(=O)O)CCC1.[NH2-].[NH2-].[Pt+2] [Carboplatin]	0.75 ± 0.042	0.748 ± 0.059	0.742 ± 0.048	0.812 ± 0.0056
CCN1CCN(Cc2ccc(-c3cc4c(N[C@H](C)c5ccccc5)ncnc4[nH]3)cc2)CC1	0.695 ± 0.092	0.693 ± 0.028	0.446 ± 0.042	0.414 ± 0.068
CC[C@]1(O)C[C@@H]2CN(CCc3c([nH]c4ccccc34)[C@@](C(=O)OC)(c3cc4c(cc3OC)N(C)[C@H]3[C@@](O)(C(=O)OC)[C@H](OC(C)=O)[C@]5(CC)C=CCN6CC[C@]43[C@@H]65)C2)C1 [Vinblastine sulfate salt; Vinblastine sulfate]	0.447 ± 0.011	0.286 ± 0.039	0.277 ± 0.024	0.255 ± 0.022
CC[C@H](CO)Nc1nc(NCc2ccccc2)c2ncn(C(C)C)c2n1 [ROSCOVITINE; Roscovitine(CYC202); Roscovitine]	0.929 ± 0.16	0.873 ± 0.12	0.963 ± 0.063	0.902 ± 0.088
c1ccc2c(-c3cnn4cc(-c5ccc(N6CCNCC6)cc5)cnc34)ccnc2c1	1.01 ± 0.16	0.961 ± 0.15	1.1 ± 0.067	1.13 ± 0.093
CCCCCOC(=O)Nc1nc(=O)n([C@@H]2O[C@H](C)[C@@H](O)[C@H]2O)cc1F [Capecitabine]	0.858 ± 0.12	0.867 ± 0.12	0.892 ± 0.14	0.965 ± 0.12
CC(=O)O[C@H]1C(=O)[C@@]2(C)[C@H]([C@H](OC(=O)c3ccccc3)[C@]3(O)C[C@H](OC(=O)[C@H](O)[C@@H](NC(=O)c4ccccc4)c4ccccc4)C(C)=C1C3(C)C)[C@]1(OC(C)=O)CO[C@@H]1C[C@@H]2O [Paclitaxel; Taxol]	0.391 ± 0.044	0.242 ± 0.009	0.368 ± 0.077	0.301 ± 0.048
O=C(O)C(=O)O.[NH-][C@@H]1CCCC[C@H]1[NH-].[Pt+2] [Oxaliplatin]	0.792 ± 0.077	0.782 ± 0.1	0.79 ± 0.088	0.796 ± 0.037
